# Compound activity deposited in PubChem by National Center for Advancing Translational Sciences (NCATS).
# An excerpt weighted towards active compounds, which were near 11% of everything screened.
# AMA1 RON2 block: qHTS for Inhibitors of AMA1-RON; Towards Development of Antimalarial Drug Lead: Primary Screen. AID 720542, 2013. 0.2% of 360,000 active. Potency, µM (titrated, usually from 58.2 µM), for inactives: top-dose activity change, negative = inhibition, usual class: inhibitors. AlphaScreen AMA1-biotinylated RON2 peptide binding. Plasmodium falciparum AMA1 (3D7) - RON2 peptide interaction;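 note: 0% = vehicle wells and -100% = peptide control; nearly all actives have a fitted effect of over 45% in size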
#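 AMA1 (3D7) with his tag at 25 nM final met compounds first, then biotinylated RON2 peptide at 25 nM; detection used donor plus acceptor beads, 10 µg/mL apiece, read by AlphaScreen after 30 min at room temperature.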
# Pf growth 48h: Primary qHTS for delayed death inhibitors of the malarial parasite plastid, 48 hour incubation; Potency, µM (doses to about 28.7 µM), without a hit: at the top dose activity change, negative = inhibition, most hits filed as inhibitors; 5.9% of 310,000 active; P. falciparum luciferase growth in erythrocytes, 48 h; AID 504832, 2011; note: % is set by controls: 0 for no effect and ±100 for the full control effect
#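 In quantitative HTS format, infected erythrocytes bearing luciferase-reporter parasites were treated for a single generation at 37 C. Luminescence after adding detection reagent served as the growth measure.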
# Pf growth 96h: Primary qHTS for delayed death inhibitors of the malarial parasite plastid, 96 hour incubation. P. falciparum luciferase reporter growth, 96 h. Potency, µM (highest dose often 28.7 µM), without a hit: at the highest dose activity change, negative = inhibition, usual class: inhibitors. 6.9% of 320,000 active. AID 504834, 2011; note: % is set by controls: 0 for no effect and ±100 for the full control effect
#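 P. falciparum expressing integrated firefly luciferase grown in erythrocytes (2% hematocrit, 0.05% parasitemia final) with compounds for 96 hours at 37 C, 5% CO2. Growth inhibition read as loss of luminescence after adding luciferase detection reagent.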
# Sm TGR block: qHTS Assay for the Inhibitors of Schistosoma Mansoni Peroxiredoxins; Potency, µM (top dose mostly 114 µM), for inactives: at the top dose activity change, negative = inhibition, actives largely listed as inhibitors; AID 485364, 2010; 3% of 360,000 active; purified TGR, DTNB reduction, TNB absorbance 405 nm; note: % is set by controls: 0 for no effect and ±100 for the full control effect; nearly all actives have a fitted effect of over 60% in size
#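 Kinetic colorimetric format: TGR-catalysed, NADPH-driven DTNB reduction monitored via TNB absorbance. Enzyme dispensed at 20 nM; compound exposure 15 min at room temperature before reaction start.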
# NS1 inh: qHTS Assay for Inhibitors of Influenza NS1 Protein Function. Potency, µM (top dose mostly 46.1 µM), without a hit: top-dose activity, positive = more growth. 0.4% of 270,000 active; calls by dose curve; note: actives are rising curves; nearly all actives have a fitted effect of over 50% in size
#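 Compounds were scored for reversing the slow growth caused by influenza A NS1 in S. cerevisiae, measured by optical density at 600 nm. Assay medium contained 2% galactose at pH 6.0; NS1-free yeast of the same strain were the positive control.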
# Numbers without * were called inactive; ? = inconclusive; nt = not tested or not shown; ! = not confirmed by another sample; [ ] = dose if it differs, or a comment. Unless noted, calls come from the whole dose curve; as a rule, active = well fitted curve in the direction sought with a large enough effect; inconclusive = small, poorly fitted or top-dose-only effect, or another doubt; inactive = no such curve, though single readings can be large; an effect the other way counts as inactive or inconclusive. Potency is the fitted concentration of half-maximal effect.
SMILES,AMA1 RON2 block,Pf growth 48h,Pf growth 96h,Sm TGR block,NS1 inh
O=C(COC(=O)/C=C/c1ccc(OC(F)F)cc1)NC1CCCC1,-5.8%,6.2%,?,-12.5%,nt
O=C(Nc1cccc(C(F)(F)F)c1)Oc1ccc(Cl)c2cccnc12,12.3%,2.62µM*,2.33µM*,-1.3%,-77.3%
CN(CCC#N)C(=O)CC1(Cc2ccccc2)CCOC(C)(C)C1 (stereo unspecified),-11.0%,14.3%,27.6%,-3.8%,1.7%
Cc1ccc(CCNC(=O)c2cccc(Nc3nc4ccccc4nc3-n3nc(C)cc3C)c2)cc1,nt,nt,nt,1.7%,nt
CN(C)S(=O)(=O)c1cccc(NC(=O)c2ccc(S(=O)(=O)N3CCCC3)cc2)c1,-10.4%,-23.2%,?,1.5%,nt
CCc1nc(N2CCC(C)CC2)c2oc3ccccc3c2n1,1.0%,?,-2.7%[5.75 µM],-11.0%,-110.2%
c1ccc2oc(Cc3ccc(Cc4nc5ccccc5o4)cc3)nc2c1,3.9%,-25.9%,13.1µM*,-11.5%,2.4%
CC(C)CCN1C(=O)N(c2ccccc2)C(=O)C1CC(=O)Nc1ccc(Cl)cc1 (stereo unspecified),nt,nt,nt,18.6%,nt
COc1ccc(-c2cc3nc(C)cc(NCCO)n3n2)cc1,5.9%,-28.1%,4.65µM*,16.6%,-4.3%
O=C(NCc1cccc(F)c1)c1ccc(NC(=O)c2nsc3ccccc23)cc1,nt,nt,nt,3.1%,nt
Cc1ccc(-c2csc3ncnc(Cl)c23)cc1,-11.4%,1.47µM*,2.62µM*,1.0%,-18.8%
COc1ccc(CNC(=O)c2cc(C3CC3)nc3c2cnn3C(C)C)cc1OC,9.6%,-10.8%,?,-1.7%,nt
O=C(c1cccc(Br)c1)c1nc2ccccc2[nH]c1=O,29.9%,nt,nt,nt,nt
O=C1NC(=O)N(Cc2ccccc2)C(=O)/C1=C/C=C/c1ccco1,-26.8%,0.0%,-1.3%,6.31µM*,1.1%
C[C@H](CO)N1C[C@H](C)[C@@H](CN(C)Cc2cccnc2)Oc2cc(-c3cccnc3)ccc2S1(=O)=O,5.6%,nt,nt,nt,nt
CCCSc1ncc(Cl)c(C(=O)NCc2ccc(OC)cc2)n1,nt,nt,nt,9.0%,nt
Cc1ncc(CO)c2c1Oc1nc(-c3ccccc3)nc(SCC(=O)N3CCCCC3)c1C2,-10.2%,?,?,31.6µM*!,24.6%
CCCCc1cc(=O)oc2cc(C)cc(OCC(=O)Nc3cccnc3)c12,-2.3%,0.465µM*,0.522µM*,-7.3%,-2.5%
CCCCC(CC)CNC(=O)C1CCC(CNS(=O)(=O)c2cccc3nsnc23)CC1 (stereo unspecified),nt,nt,nt,-0.9%,nt
Cc1nc(N2CCCCC2)c2c(C)c(C(=O)Nc3ccccc3C(F)(F)F)sc2n1,-13.7%,9.28µM*,?,-1.8%,nt
CCOc1ccc(N2CC(C(=O)Nc3ccc(F)cc3F)CC2=O)cc1 (stereo unspecified),4.5%,-9.4%,9.28µM*,2.1%,4.2%
Oc1ccc(/C=N/Nc2cc(N3CCCC3)nc(N3CCCC3)n2)cc1,6.8%,?,2.08µM*,4.9%,14.7%
Cc1ccc(C)c(NC(=O)CN(C)C(=O)c2oc3c(Cl)cccc3c2C)c1,-0.7%,4.15µM*,2.94µM*,0.4%,nt
O=C(/C=C/c1ccc(Cl)cc1)NC(=S)Nc1ccc(C(=O)O)cc1,-7.8%,nt,-8.6%,10µM*,0.6%
CCC(=O)Nc1ccc(S(=O)(=O)Nc2c(C)nc3nc[nH]n3c2=O)cc1,6.6%,-6.1%,10.4µM*,0.1%,-14.3%
SMILES,AMA1 RON2 block,Pf growth 48h,Pf growth 96h,Sm TGR block,NS1 inh
COc1ccc(N(C(=O)c2ccncc2)S(=O)(=O)c2cccc([N+](=O)[O-])c2)cc1,-1.6%,10.2%,?,31.6µM*,-15.2%
CCN1C(=O)N/C(=C/c2ccc(C)o2)C1=O,11.2%,22.7%,22.4%,35.5µM*,-25.4%
Cc1ccc(NC(=O)CSc2nnc([C@@H](N)Cc3c[nH]c4ccccc34)o2)c(C)c1,8.8%,?,9.28µM*,2.9%,29.0%
CSc1ccc(CSCC(=O)N2CCN(S(=O)(=O)c3ccc(C)cc3C)CC2)cc1,-6.7%,11.7µM*,-59.1%,3.1%,nt
O=C(Nc1ccc(Oc2cccnc2)cc1)C1CCN(Cc2ccc(F)cc2)CC1,1.6%,?,11.1%,-8.7%,15.6%
Cc1cc(C)c2oc(=O)cc(CN3CCC(C)CC3)c2c1,-25.3%,10.4µM*,?,-9.5%,4.9%
O=C(Nc1ccc(Cl)cc1)N(Cc1nc2ccccc2c(=O)[nH]1)Cc1cccs1,42.6%,14.7µM*,3.29µM*,1.9%,5.8%
COc1ccc(CC(=O)N2CCN(C(=O)Cc3ccc(OC)cc3)CC2)cc1,1.4%,-27.8%,3.29µM*,-8.3%,12.5%
O=C(CC1C(=O)NCCN1C/C=C/c1ccccc1)NCCc1ccncc1 (stereo unspecified),9.5%,-9.6%,26.6%,-12.5%,-1.1%
Cc1ccc(CNC(=O)Nc2cc(C(=O)NCc3cccc(F)c3)ccc2N2CCCC2)cc1,nt,nt,nt,3.3%,nt
CSc1ccccc1OCc1cc(C(=O)NCCc2ccco2)no1,3.8%,47.6%,6.2%,-22.6%,-5.7%
Cn1ncc(S(=O)(=O)Cc2ccccc2)c(Cl)c1=O,17.4%,-4.2%,0.8%,0.159µM*,-67.1%
CCC12C=CCN3CCC4(c5cc(Br)c(OC)cc5N(C)C4C(O)(C(=O)OC)C1OC(C)=O)C32 (stereo unspecified),-5.1%,?,?,5.4%,-20.7%
Cc1cc(C)cc(N(CCC#N)C(=O)CSC2=Nc3ccccc3C3CC=NN23)c1 (stereo unspecified),3.4%,13.1µM*,11.7µM*,-6.3%,nt
NS(=O)(=O)c1ccc(CNC(=S)Nc2ccc(F)c(Cl)c2)cc1,0.2%,33.5%,?,?,nt
COc1ccc(Cc2n[nH]c(=S)n2N)cc1OC,69.3%,7.1%,?,nt,4.0%
O=C(NCc1ccc(F)cc1)C1Cc2ccccc2CN1C(=O)c1ccco1 (stereo unspecified),-4.1%,-0.6%,7.6%,6.9%,nt
O=C(NCCc1ccccc1)c1cc(-c2cccc(Cl)c2)on1,nt,nt,nt,7.6%,nt
CC(=NNc1ccc2ccccc2n1)c1ccccc1O,27.6%,nt,nt,nt,nt
